In the supplement of paper PMC9446081:
± gives the standard deviation of the averaged measurements.

Key:
Experiment in all cases: relative enzymatic activity vs untreated control (fraction); higher = less inhibition
Settings in all cases: 100 µM; incubation time: 2 h at 37 C
[1] = test system: DNA gyrase
Protocol: (§1)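 In vitro enzymatic inhibition assays (ProFoldin kits) for 12 purified essential E. coli enzymes or complexes, each treated with 218 active antibacterial compounds at 100 µM for 2 h at 37°C. Read-outs were fluorescence or absorbance (phosphate detection, dye binding), converted to activity via standard curves and expressed relative to untreated DMSO controls.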

[2] = target: DNA helicase (UniProt P0ACB1)
Sequence of DNA helicase (P0ACB1 whole entry): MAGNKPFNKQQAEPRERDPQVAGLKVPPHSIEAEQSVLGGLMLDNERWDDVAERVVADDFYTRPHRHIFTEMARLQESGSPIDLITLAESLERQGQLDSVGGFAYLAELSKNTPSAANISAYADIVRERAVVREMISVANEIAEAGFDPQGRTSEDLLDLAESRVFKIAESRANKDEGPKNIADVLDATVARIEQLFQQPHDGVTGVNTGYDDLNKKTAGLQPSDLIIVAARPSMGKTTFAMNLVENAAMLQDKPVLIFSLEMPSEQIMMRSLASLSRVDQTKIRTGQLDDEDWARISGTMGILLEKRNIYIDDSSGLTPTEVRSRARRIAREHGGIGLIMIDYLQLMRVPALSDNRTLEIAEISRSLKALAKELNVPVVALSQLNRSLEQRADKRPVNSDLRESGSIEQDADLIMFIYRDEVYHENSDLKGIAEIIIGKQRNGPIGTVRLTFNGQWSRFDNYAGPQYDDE
Protocol: as §1

[3] = target: DNA ligase (UniProt B1XA82)
Sequence of DNA ligase (B1XA82 whole entry): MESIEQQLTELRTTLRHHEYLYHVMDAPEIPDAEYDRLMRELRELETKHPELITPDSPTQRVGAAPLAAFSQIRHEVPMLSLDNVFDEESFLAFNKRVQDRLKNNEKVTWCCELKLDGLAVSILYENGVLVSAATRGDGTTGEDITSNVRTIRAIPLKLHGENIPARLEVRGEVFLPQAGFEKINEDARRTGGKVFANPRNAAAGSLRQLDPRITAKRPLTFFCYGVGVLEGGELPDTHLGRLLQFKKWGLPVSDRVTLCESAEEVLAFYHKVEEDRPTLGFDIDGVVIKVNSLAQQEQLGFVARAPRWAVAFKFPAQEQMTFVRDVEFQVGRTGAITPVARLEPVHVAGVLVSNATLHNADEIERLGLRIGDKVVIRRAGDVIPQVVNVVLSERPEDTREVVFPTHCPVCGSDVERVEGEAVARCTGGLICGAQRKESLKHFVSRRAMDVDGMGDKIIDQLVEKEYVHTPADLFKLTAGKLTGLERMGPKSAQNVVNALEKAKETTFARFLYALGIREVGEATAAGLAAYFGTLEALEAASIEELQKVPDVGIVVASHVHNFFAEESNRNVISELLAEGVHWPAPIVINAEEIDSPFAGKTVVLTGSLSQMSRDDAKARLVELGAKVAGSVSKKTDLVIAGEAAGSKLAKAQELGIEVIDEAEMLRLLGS
Protocol: as §1

[4] = target: DNA polymerase (UniProt P10443)
Sequence of DNA polymerase (P10443 whole entry): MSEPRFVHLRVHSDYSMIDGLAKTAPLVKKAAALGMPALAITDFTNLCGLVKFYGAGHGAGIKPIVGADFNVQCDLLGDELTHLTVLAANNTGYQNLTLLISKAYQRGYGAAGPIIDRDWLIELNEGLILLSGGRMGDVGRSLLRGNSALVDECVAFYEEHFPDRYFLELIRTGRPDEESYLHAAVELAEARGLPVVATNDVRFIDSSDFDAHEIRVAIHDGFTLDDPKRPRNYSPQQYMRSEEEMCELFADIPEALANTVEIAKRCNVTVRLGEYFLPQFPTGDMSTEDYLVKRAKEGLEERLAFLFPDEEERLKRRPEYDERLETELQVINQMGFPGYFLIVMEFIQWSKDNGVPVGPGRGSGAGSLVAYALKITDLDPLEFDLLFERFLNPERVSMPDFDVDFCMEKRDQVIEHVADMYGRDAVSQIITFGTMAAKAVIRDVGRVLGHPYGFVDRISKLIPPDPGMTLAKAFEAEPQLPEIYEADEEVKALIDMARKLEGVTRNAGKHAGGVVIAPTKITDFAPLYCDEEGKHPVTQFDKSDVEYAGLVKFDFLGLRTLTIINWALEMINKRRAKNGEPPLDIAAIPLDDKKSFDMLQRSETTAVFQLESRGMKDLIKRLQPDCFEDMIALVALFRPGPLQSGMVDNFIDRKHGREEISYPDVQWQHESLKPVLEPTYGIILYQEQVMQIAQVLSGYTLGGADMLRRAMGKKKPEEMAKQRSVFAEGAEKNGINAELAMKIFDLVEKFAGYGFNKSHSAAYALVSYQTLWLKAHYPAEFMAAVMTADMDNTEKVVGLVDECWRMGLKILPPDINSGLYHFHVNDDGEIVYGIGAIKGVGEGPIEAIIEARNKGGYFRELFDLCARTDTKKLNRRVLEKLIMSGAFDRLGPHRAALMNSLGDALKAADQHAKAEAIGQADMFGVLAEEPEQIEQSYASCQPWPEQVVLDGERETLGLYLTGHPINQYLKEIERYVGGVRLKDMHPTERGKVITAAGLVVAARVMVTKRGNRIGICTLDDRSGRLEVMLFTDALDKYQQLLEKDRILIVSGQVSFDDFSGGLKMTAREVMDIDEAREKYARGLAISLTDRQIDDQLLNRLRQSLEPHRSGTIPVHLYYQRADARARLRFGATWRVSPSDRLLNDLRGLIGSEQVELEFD
Protocol: as §1

[5] = target: DNA primase (UniProt P0ABS7)
Sequence of DNA primase (P0ABS7 whole entry): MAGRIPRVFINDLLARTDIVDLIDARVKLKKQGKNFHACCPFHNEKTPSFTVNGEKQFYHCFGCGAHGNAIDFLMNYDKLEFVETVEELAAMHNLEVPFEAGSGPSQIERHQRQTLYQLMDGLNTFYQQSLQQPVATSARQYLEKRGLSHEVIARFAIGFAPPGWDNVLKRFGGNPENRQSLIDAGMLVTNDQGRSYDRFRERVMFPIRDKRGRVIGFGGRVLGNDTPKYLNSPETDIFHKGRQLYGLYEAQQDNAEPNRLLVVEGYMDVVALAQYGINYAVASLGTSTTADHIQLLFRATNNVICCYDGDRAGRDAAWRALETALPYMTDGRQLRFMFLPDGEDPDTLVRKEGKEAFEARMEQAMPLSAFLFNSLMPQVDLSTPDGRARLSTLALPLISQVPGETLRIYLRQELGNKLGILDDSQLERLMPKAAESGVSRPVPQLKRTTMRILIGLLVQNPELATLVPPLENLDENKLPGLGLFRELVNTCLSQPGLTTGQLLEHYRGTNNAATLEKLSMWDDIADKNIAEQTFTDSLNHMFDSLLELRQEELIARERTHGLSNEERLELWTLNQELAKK
Protocol: as §1

[6] = target: GlmU (UniProt A7ZTU1)
Sequence of GlmU (A7ZTU1 whole entry, looked up): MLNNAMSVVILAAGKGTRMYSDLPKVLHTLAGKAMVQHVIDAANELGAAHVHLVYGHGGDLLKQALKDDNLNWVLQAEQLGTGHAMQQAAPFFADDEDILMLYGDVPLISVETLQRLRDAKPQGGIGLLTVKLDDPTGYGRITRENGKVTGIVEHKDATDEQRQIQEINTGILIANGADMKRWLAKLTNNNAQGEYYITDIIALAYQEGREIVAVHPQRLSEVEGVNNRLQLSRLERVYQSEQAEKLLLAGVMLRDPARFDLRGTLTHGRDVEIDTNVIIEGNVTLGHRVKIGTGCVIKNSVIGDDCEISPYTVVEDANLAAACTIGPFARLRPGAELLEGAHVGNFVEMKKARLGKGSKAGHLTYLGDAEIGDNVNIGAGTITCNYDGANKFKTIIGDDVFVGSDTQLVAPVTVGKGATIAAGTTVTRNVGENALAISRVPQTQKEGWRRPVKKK
Protocol: as §1

[7] = target: Guanlyate kinase (UniProt Q0TBG1)
Sequence of Guanlyate kinase (Q0TBG1 whole entry): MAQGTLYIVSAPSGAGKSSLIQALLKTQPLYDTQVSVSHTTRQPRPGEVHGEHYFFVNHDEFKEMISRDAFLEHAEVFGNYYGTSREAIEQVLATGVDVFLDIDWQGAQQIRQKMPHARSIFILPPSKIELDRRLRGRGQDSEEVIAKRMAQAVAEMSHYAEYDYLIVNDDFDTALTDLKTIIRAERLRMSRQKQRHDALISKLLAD
Protocol: as §1

[8] = target: MurA (UniProt Q3YX52)
Sequence of MurA (Q3YX52 whole entry): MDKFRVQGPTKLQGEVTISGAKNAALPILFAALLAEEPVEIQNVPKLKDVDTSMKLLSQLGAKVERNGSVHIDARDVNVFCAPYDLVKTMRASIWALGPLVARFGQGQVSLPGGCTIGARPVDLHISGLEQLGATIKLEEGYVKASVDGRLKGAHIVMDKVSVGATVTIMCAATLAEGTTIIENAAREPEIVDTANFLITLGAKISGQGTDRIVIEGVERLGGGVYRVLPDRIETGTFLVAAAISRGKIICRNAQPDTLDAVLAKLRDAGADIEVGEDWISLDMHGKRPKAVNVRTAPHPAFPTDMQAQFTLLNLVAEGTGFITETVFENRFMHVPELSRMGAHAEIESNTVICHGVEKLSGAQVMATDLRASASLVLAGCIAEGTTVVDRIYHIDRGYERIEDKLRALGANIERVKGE
Protocol: as §1

[9] = test system: RNA polymerase
Protocol: as §1

SMILES | relative enzymatic activity [1] | relative enzymatic activity [2] | relative enzymatic activity [3] | relative enzymatic activity [4] | relative enzymatic activity [5] | relative enzymatic activity [6] | relative enzymatic activity [7] | relative enzymatic activity [8] | relative enzymatic activity [9]
CN(C)[C@@H]1C(=O)[C@@H](C(N)=O)C(=O)[C@@]2(O)C(=O)[C@H]3C(=O)c4c(O)ccc(Cl)c4[C@@](C)(O)[C@H]3C[C@@H]12 | 0.69 ± 0.15 | 0.484 ± 0.12 | 0.931 ± 0.077 | 0.474 ± 0.67 | 0.778 ± 0.016 | 1.01 ± 0.018 | 0.879 ± 0.079 | 0.617 ± 0.21 | 0.739 ± 0.086
CC(=O)[O][Hg][c]1ccccc1 | 0.0283 ± 0.04 | 0.415 ± 0.038 | 1.16 ± 0.04 | 0.285 ± 0.017 | 0.749 ± 0.28 | 0.987 ± 0.21 | 3.32 ± 0.43 | 0.474 ± 0.35 | 0.462 ± 0.044
CCn1cc(C(=O)[O-])c(=O)c2cc3c(cc21)OCO3.[K+] | 0.128 ± 0.074 | 0.576 ± 0.11 | 1.21 ± 0.081 | 1.08 ± 0.18 | 0.826 ± 0.033 | 0.959 ± 0.029 | 0.892 ± 0.14 | 0.798 ± 0.13 | 0.7827 ± 0.0058
COP(=S)(OC)Oc1cc(Cl)c(Cl)cc1Cl | 1.01 ± 0.21 | 0.105 ± 0.011 | 0.991 ± 0.28 | 1.39 ± 0.45 | 0.737 ± 0.2 | 1.09 ± 0.043 | 1.07 ± 0.027 | 0.585 ± 0.13 | 0.851 ± 0.025
C[CH2][Hg][S]c1ccccc1C(=O)[O-].[Na+] | 0.069 ± 0.018 | 0.749 ± 0.37 | 1.12 ± 0.031 | 0.94 ± 0.3 | 0.649 ± 0.14 | 1.07 ± 0.093 | 1.03 ± 0.11 | 0.212 ± 0.01 | 0.959 ± 0.048
Cc1c(N)nc([C@H](CC(N)=O)NC[C@@H](N)C(N)=O)nc1C(=O)N[C@H](C(=O)N[C@@H](C)[C@H](O)[C@@H](C)C(=O)N[C@@H](C(=O)NCCc1nc(-c2nc(C(=O)NCCC[S+](C)C)cs2)cs1)[C@@H](C)O)[C@@H](O[C@H]1O[C@H](CO)[C@H](O)[C@@H](O)[C@H]1O[C@H]1O[C@H](CO)[C@@H](O)[C@H](OC(N)=O)[C@@H]1O)c1c[nH]cn1 | 0.0451 ± 0.064 | 0.749 ± 0.38 | 1.26 ± 0.078 | 0.485 ± 0.028 | 0.878 ± 0.06 | 0.998 ± 0.07 | 0.96 ± 0.12 | 0.863 ± 0.16 | 0.866 ± 0.032
Cc1nc2c(=O)n(C)c(=O)nc-2n(C)n1 | 0.498 ± 0.2 | 0.6 ± 0.18 | 0.827 ± 0.053 | 1.04 ± 0.11 | 0.8 ± 0.023 | 0.927 ± 0.071 | 0.881 ± 0.045 | 0.131 ± 0.035 | 0.925 ± 0.15
CN(C)[C@@H]1C(=O)C(C(N)=O)=C(O)[C@@]2(O)C(O)=C3C(=O)c4c(O)cccc4[C@](C)(O)[C@H]3C[C@@H]12 | 1.15 ± 0.25 | 0.475 ± 0.031 | 1.06 ± 0.1 | 1.11 ± 0.24 | 0.753 ± 0.025 | 1.05 ± 0.084 | 0.836 ± 0.089 | 0.144 ± 0.0081 | 0.809 ± 0.1
CCCCCCCCCCCCCCCC[n+]1ccccc1 | 1.17 ± 0.056 | 0.0233 ± 0.0026 | 0.134 ± 0.0094 | 0.0267 ± 0.011 | 0.341 ± 0.023 | 0.19333 ± 8.8e-05 | 0.0415 ± 0.016 | 0.0717 ± 0.02 | 0.617 ± 0.64
Cn1ncnc2c(=O)n(C)c(=O)nc1-2 | 0.373 ± 0.21 | 0.533 ± 0.13 | 1.08 ± 0.28 | 0.994 ± 0.056 | 0.758 ± 0.047 | 0.966 ± 0.021 | 0.88 ± 0.059 | 0.129 ± 0.027 | 0.587 ± 0.6
[O-][n+]1ccccc1[S][Zn][S]c1cccc[n+]1[O-] | 0.849 ± 0.41 | 0.647 ± 0.14 | 1.08 ± 0.083 | 1.1 ± 0.13 | 0.788 ± 0.27 | 1.03 ± 0.0055 | 1.06 ± 0.052 | 0.109 ± 0.033 | 0.954 ± 0.052
O=C1C=C2C(=CCOC2O)O1 (stereo unspecified) | 0.0893 ± 0.13 | 0.409 ± 0.021 | 1.08 ± 0.17 | 0.547 ± 0.19 | 0.632 ± 0.14 | 0.811 ± 0.21 | 1.09 ± 0.049 | 0.0624 ± 0.018 | 0.56 ± 0.17
Oc1cc(Cl)ccc1Oc1ccc(Cl)cc1Cl | 1.04 ± 0.057 | 0.187 ± 0.1 | 0.856 ± 0.26 | 0.495 ± 0.69 | 0.839 ± 0.013 | 1.113 ± 0.0014 | 1 ± 0.059 | 0.846 ± 0.081 | 0.935 ± 0.17
CN(C)[C@@H]1C(=O)[C@H](C(N)=O)C(=O)[C@@]2(O)C(=O)[C@@H]3C(=O)c4c(O)cccc4[C@@](C)(O)[C@H]3C[C@@H]12 | 0.891 ± 0.31 | 0.615 ± 0.21 | 0.943 ± 0.033 | 0.874 ± 0.1 | 0.801 ± 0.02 | 1.03 ± 0.011 | 0.846 ± 0.13 | 0.379 ± 0.13 | 0.7359 ± 0.0054
Cc1c(N)nc([C@H](CC(N)=O)NC[C@@H](N)C(N)=O)nc1C(=O)N[C@H](C(=O)N[C@@H](C)[C@H](O)[C@@H](C)C(=O)N[C@@H](C(=O)NCCc1nc(-c2nc(C(=O)NCCC[S+](C)C)cs2)cs1)[C@@H](C)O)[C@@H](O[C@H]1O[C@H](CO)[C@H](O)[C@@H](O)[C@H]1O[C@H]1O[C@H](CO)[C@@H](O)[C@H](OC(N)=O)[C@@H]1O)c1cnc[nH]1 | 0.0494 ± 0.07 | 0.504 ± 0.71 | 1.121 ± 0.005 | 0.911 ± 0.2 | 0.801 ± 0.0016 | 1.06 ± 0.057 | 1.03 ± 0.061 | 0.787 ± 0.087 | 0.875 ± 0.077
CCCCCCCCCCCCCCCC[n+]1ccccc1.[Cl-] | 1.22 ± 0.054 | 0.0141 ± 0.0023 | 0.581 ± 0.2 | 0.0538 ± 0.0068 | 0.3763 ± 0.00042 | 0.16 ± 0.039 | 0.2 ± 0.092 | 0.0629 ± 0.0016 | 0.2601 ± 0.0012
O=S(=O)(O)O.Oc1cccc2cccnc12 | 0.857 ± 0.31 | 0.653 ± 0.14 | 1.05 ± 0.1 | 1.34 ± 0.49 | 0.441 ± 0.18 | 0.987 ± 0.048 | 0.981 ± 0.14 | 0.768 ± 0.011 | 0.862 ± 0.094
CN1C(=O)[C@]23CC4=CC=C[C@H](O)[C@H]4N2C(=O)[C@@]1(CO)SS3 | 0.669 ± 0.11 | 0.55 ± 0.14 | 1.06 ± 0.038 | 0.477 ± 0.68 | 0.859 ± 0.019 | 0.992 ± 0.012 | 0.947 ± 0.12 | 0.309 ± 0.13 | 0.838 ± 0.12
CC(=O)Oc1ccc(Cl)c2cccnc12 | 0.756 ± 0.36 | 0.577 ± 0.29 | 0.965 ± 0.18 | 1.09 ± 0.17 | 0.8364 ± 0.0049 | 0.987 ± 0.052 | 0.892 ± 0.12 | 0.873 ± 0.19 | 0.7397 ± 0.0065
O=[N+]([O-])c1ccc(N(CCO)CCO)c2c1no[n+]2[O-] | 1.22 ± 0.18 | 0.793 ± 0.094 | 1.49 ± 0.15 | 0.69 ± 0.21 | 0.559 ± 0.099 | 0.935 ± 0.067 | 0.448 ± 0.049 | 0.106 ± 0.026 | 0.679 ± 0.032
CN[C@H]1C[C@@H](N)[C@H](O)[C@@H](O[C@@H]2O[C@H](CO)[C@H](O)[C@@H]3O[C@@]4(O[C@H]23)O[C@H]([C@@H](N)CO)[C@H](O)[C@H](O)[C@H]4O)[C@@H]1O | 0.984 ± 0.14 | 0.571 ± 0.16 | 0.95 ± 0.14 | 1.19 ± 0.24 | 0.883 ± 0.02 | 1.029 ± 0.0074 | 0.933 ± 0.098 | 0.86 ± 0.2 | 0.8209 ± 0.0048
O=[N+]([O-])C(Br)(CO)CO | 0.108 ± 0.15 | 0.618 ± 0.27 | 0.897 ± 0.11 | 0.327 ± 0.015 | 0.596 ± 0.031 | 0.198 ± 0.059 | 0.943 ± 0.084 | 0.0632 ± 0.019 | 0.348 ± 0.045
CNC1C(O)C(OC2C(N)CC(N)C(OC3OC(C(C)O)C(O)C(O)C3N)C2O)OCC1(C)O (stereo unspecified) | 1.19 ± 0.12 | 0.447 ± 0.021 | 1 ± 0.031 | 1.37 ± 0.52 | 0.749 ± 0.25 | 0.973 ± 0.059 | 0.936 ± 0.045 | 0.77 ± 0.12 | 0.879 ± 0.05
CCCCCCCCCCCCCCCC[N+](C)(C)C.[Br-] | 1.21 ± 0.19 | 0.026 ± 0.0026 | 0.171 ± 0.036 | 0.0569 ± 0.0052 | 0.371 ± 0.042 | 0.235 ± 0.047 | 0.6144 ± 0.0056 | 0.0751 ± 0.018 | 0.162 ± 0.021
